Data taken from the supplement of paper PMC6555819.

Columns and labels:
Assay in all cases: PBM binding z-score (relative to random genomic background probes); higher = stronger binding; sequences stand for … in GC…GCGATTGACAGCGTAGAATGAAGG
[1] = system: PPARg:RXRa DBDmut IVT, anti-RXR (DBD mutation: RXRa K156A/R161A, NR concentration 270 nM, RXRa partner concentration 90 nM)
Outline: (§1)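 Antibodies against each partner of ligand-free nuclear receptor dimers (one per run) detected binding on custom Agilent 4×180K protein-binding microarrays after 1 h incubation. The double-stranded probes had 34-nt variable regions carrying direct-repeat seeds, single-nucleotide variants, half-site ablations and random human genomic background sequences. Binding z-scores, from regression-normalized fluorescence, use the random background probes as reference.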

[2] = system: PPARg:RXRa IVT, anti-PPARg (NR concentration 270 nM, RXRa partner concentration 90 nM)
Outline: as §1

[3] = system: PPARg DBDmut:RXRa IVT, anti-PPARg (DBD mutation: PPARg1 K132A/R137A, NR concentration 270 nM, RXRa partner concentration 90 nM)
Outline: as §1

[4] = system: PPARg DBDmut IVT, anti-PPARg (DBD mutation: PPARg1 K132A/R137A, NR concentration 270 nM)
Outline: as §1

[5] = system: PPARg homodimer (NR concentration 180 nM)
Outline: as §1

[6] = system: PXR:RXRa (NR concentration 270 nM, RXRa partner concentration 90 nM)
Outline: as §1

[7] = system: PXR homodimer (NR concentration 270 nM)
Outline: as §1

[8] = system: RARa:RXR (NR concentration 270 nM, RXRa partner concentration 90 nM)
Outline: as §1

[9] = system: RARa homodimer (NR concentration 270 nM)
Outline: as §1

[10] = system: RARb:RXRa (NR concentration 270 nM, RXRa partner concentration 90 nM)
Outline: as §1

[11] = system: RARb homodimer (NR concentration 270 nM)
Outline: as §1

[12] = system: RARg:RXRa (NR concentration 270 nM, RXRa partner concentration 90 nM)
Outline: as §1

[13] = system: RARg homodimer (NR concentration 270 nM)
Outline: as §1

[14] = system: RXRa DBDmut IVT, anti-RXR (DBD mutation: RXRa K156A/R161A, NR concentration 90 nM)
Outline: as §1

[15] = system: RXRa homodimer (NR concentration 180 nM)
Outline: as §1

[16] = system: THRa:RXRa (NR concentration 90 nM, RXRa partner concentration 90 nM)
Outline: as §1

[17] = system: THRa homodimer (NR concentration 90 nM)
Outline: as §1

[18] = system: VDR homodimer (NR concentration 270 nM)
Outline: as §1

Sequence | PBM binding z-score [1] | PBM binding z-score [2] | PBM binding z-score [3] | PBM binding z-score [4] | PBM binding z-score [5] | PBM binding z-score [6] | PBM binding z-score [7] | PBM binding z-score [8] | PBM binding z-score [9] | PBM binding z-score [10] | PBM binding z-score [11] | PBM binding z-score [12] | PBM binding z-score [13] | PBM binding z-score [14] | PBM binding z-score [15] | PBM binding z-score [16] | PBM binding z-score [17] | PBM binding z-score [18]
ATATGTAGGTTAGTTGGGGTCATTCAGACTAGGC | 6.81 | 5.83 | 2.02 | 2.15 | 3.78 | 6.79 | 7.04 | 5.99 | 2.35 | 3.21 | 3.96 | 4.34 | 2.99 | 2.64 | 6.03 | 5.13 | 3.99 | 5.97
CTACCAAGGTGAAGAAGGTCGTTGATTACTATTC | 1.68 | 1.84 | 0.127 | -0.276 | 0.69 | 1.53 | 0.655 | 1.48 | 0.317 | 1.74 | 1.74 | 1.35 | 1.07 | 0.727 | 1.34 | 2.13 | 0.885 | 1.34
CCGACTGGGGCAAGGTTACTATAACGCACAGCCA | 2.98 | 3.39 | 0.184 | -0.443 | 0.157 | 0.274 | -0.27 | 0.867 | -0.248 | 1.38 | 1.04 | 0.944 | 1.12 | -0.108 | 0.985 | 0.939 | 0.2 | 0.00113
CAAACTGGGTCAAGGTCAAAGTCGGTTTGTGCCA | 8.04 | 8.43 | 4.25 | 1.48 | 4.04 | 5.26 | 2.48 | 5.2 | 1.14 | 4.95 | 4.97 | 5.77 | 6.18 | 3.04 | 5.91 | 4.27 | 3.47 | 4.24
CAAACTAGGTCACAGAGGTAAAAGTCCGTGCGTA | 8.62 | 8.89 | 3.39 | 1.6 | 2.55 | 2.53 | 0.79 | 3.47 | 0.948 | 4.35 | 3.54 | 4.87 | 5.32 | 1.95 | 3.93 | 3.71 | 1.63 | 2.01
ACAGATAGGTGATGAAGGTAACTCAGGCTATCAT | 0.825 | 0.996 | 0.38 | 0.000268 | 0.111 | 0.00334 | -0.296 | 0.286 | 0.188 | 0.11 | 0.0763 | 0.532 | 0.586 | -0.397 | 0.485 | 0.83 | -0.19 | -0.247
CCTAGCAGGCCATGGTCACTCAAGCATTTCGCTT | 1.57 | 0.401 | -1.7 | -1.39 | -0.683 | -0.611 | -0.713 | -0.498 | -0.226 | 0.678 | 0.33 | -0.134 | 0.141 | -0.0842 | -0.236 | -0.37 | -0.618 | -0.529
